This is an account of results in PubChem BioAssay (EPA / NIEHS).

Common to all, as to conditions: mRNA level, 48 h; actives raise or lower the signal
Read-out in assay [1]: Tumor necrosis factor receptor superfamily member 6 (Homo sapiens) (UniProt P25445)
Kind of assay: LTEA_HepaRG_FAS: Life Technologies and Expression Analysis (LTEA) Assay for Fas cell surface death receptor (FAS) using HepaRG (AID 2283447). Summed up: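 FAS transcript level was measured by TaqMan qRT-PCR against three housekeeping genes after 48 h chemical exposure. Cells were HepaRG, 0.5% DMSO vehicle, with a top concentration of 100 uM and half-log dilutions over eight points, in duplicate.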

Read-out in assay [2]: Fatty acid synthase (Homo sapiens) (UniProt P49327)
The experiment in a line: LTEA_HepaRG_FASN: Life Technologies and Expression Analysis (LTEA) Assay for Fatty Acid Synthase (FASN) using HepaRG (AID 2283448). The gist of the method: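 Cells were plated, cultured 48 h, switched to serum-free induction medium, then dosed in duplicate (max 100 uM, half-log dilutions, 0.5% DMSO) for 48 h. RNA was then isolated and FASN quantified by qRT-PCR.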

Read-out in assay [3]: Cyclin D2 (CCND2), CCND2 (gene 894)
The experiment in a line: LTEA_HepaRG_CCND2: Life Technologies and Expression Analysis (LTEA) Assay for Cyclin D2 (CCND2) using HepaRG (AID 2283449). Summed up: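 CCND2 transcript levels, quantified by qRT-PCR and normalised to three housekeeping genes, were fitted bidirectionally against 0.5% DMSO. HepaRG cultures were dosed 48 h in duplicate with an 8-point half-log series up to 100 uM.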

Read-out in assay [4]: Cyclin Dependent Kinase Inhibitor 1A (CDKN1A), CDKN1A (gene 1026)
The experiment in a line: LTEA_HepaRG_CDKN1A: Life Technologies and Expression Analysis (LTEA) Assay for Cyclin Dependent Kinase Inhibitor 1A (CDKN1A) using HepaRG (AID 2283450). Summed up: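 Read-out is CDKN1A mRNA by TaqMan qRT-PCR, normalized to three housekeeping genes and fitted in both directions against the DMSO baseline. Human HepaRG cells were treated 48 h with test chemicals up to 100 uM in half-log steps, 0.5% DMSO.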

Read-out in assay [5]: catalase (CAT), CAT (gene 847)
The experiment in a line: LTEA_HepaRG_CAT: Life Technologies and Expression Analysis (LTEA) Assay for catalase (CAT) using HepaRG (AID 2283452). Summed up:
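Expression of CAT was quantified by TaqMan qRT-PCR with ACTB/GAPDH/POLR2A normalization after 48 h chemical exposure of HepaRG. Eight-point half-log series, top 100 uM, in 0.5% DMSO; gain or loss fitted against vehicle.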

Read-out in assay [6]: flavin-containing dimethylaniline monooxygenases 3 (FMO3), FMO3 (gene 2328)
The experiment in a line: LTEA_HepaRG_FMO3: Life Technologies and Expression Analysis (LTEA) Assay for flavin-containing dimethylaniline monooxygenases 3 (FMO3) using HepaRG (AID 2283453). The gist of the method: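 FMO3 transcript quantified by TaqMan qRT-PCR against three housekeeping genes after 48 h chemical exposure of HepaRG cells. Eight-point half-log series, top 100 uM, 0.5% DMSO vehicle; phenobarbital 1mM induction control; up- or down-regulation fitted.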

Read-out in assay [7]: Cytochrome P450 (CYP1A1), CYP1A1 (gene 1543)
Kind of assay: LTEA_HepaRG_CYP1A1: Life Technologies and Expression Analysis (LTEA) Assay for Cytochrome P450 (CYP1A1) using HepaRG (AID 2283454). Summed up: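 HepaRG, 48 h post-plating switched to serum-free induction medium; 8-pt conc-response (top 100 uM, half-log, 0.5% DMSO), duplicates, 48 h. Lysis in RLT, TaqMan qRT-PCR for CYP1A1; gain or loss vs DMSO.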

Read-out in assay [8]: CFLAR gene, CFLAR (gene 8837)
The experiment in a line: LTEA_HepaRG_CFLAR: Life Technologies and Expression Analysis (LTEA) Assay for CFLAR gene using HepaRG (AID 2283455). Summed up: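 Transcript level by qRT-PCR (normalized to ACTB, GAPDH and POLR2A) after 48 h chemical exposure of HepaRG cells, top concentration 100 uM with half-log steps, 0.5% DMSO vehicle, duplicates; fitted bidirectionally against DMSO baseline.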

Read-out in assay [9]: Forkhead box O1 (FOXO1), FOXO1 (gene 2308)
The experiment in a line: LTEA_HepaRG_FOXO1: Life Technologies and Expression Analysis (LTEA) Assay for Forkhead box O1 (FOXO1) using HepaRG (AID 2283456). The gist of the method:
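FOXO1 transcript quantified by qRT-PCR after 48 h chemical exposure (top 100 uM, half-log steps, 0.5% DMSO) of HepaRG cells, housekeeping-normalized (ACTB/GAPDH/POLR2A). Changes fitted in both directions relative to vehicle.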

Read-out in assay [10]: growth arrest and DNA damage 45 (GADD45A), GADD45A (gene 1647)
The experiment in a line: LTEA_HepaRG_GADD45A: Life Technologies and Expression Analysis (LTEA) Assay for growth arrest and DNA damage 45 (GADD45A) using HepaRG (AID 2283458). The gist of the method:
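Transcript induction or loss, quantified by TaqMan qRT-PCR against three housekeeping genes, is the read-out. HepaRG cells received chemicals for 48 h across eight half-log concentrations from 100 uM in 0.5% DMSO; gain and loss fitted relative to DMSO.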

Read-out in assay [11]: Forkhead box O3 (FOXO3), FOXO3 (gene 2309)
The experiment in a line: LTEA_HepaRG_FOXO3: Life Technologies and Expression Analysis (LTEA) Assay for Forkhead box O3 (FOXO3) using HepaRG (AID 2283459). The gist of the method:
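FOXO3 transcript measured by qRT-PCR (normalized to ACTB, GAPDH, POLR2A) after 48 h exposure of HepaRG cells in serum-free induction medium. Duplicates, eight half-log concentrations up to 100 uM, 0.5% DMSO; gain or loss fitted against DMSO.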

Read-out in assay [12]: ABC Transporter (ABCB1), ABCB1 (gene 5243)
The experiment in a line: LTEA_HepaRG_ABCB1: Life Technologies and Expression Analysis (LTEA) Assay for ABC Transporter (ABCB1) using HepaRG (AID 2283460). The gist of the method:
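ABCB1 transcript level measured by TaqMan qRT-PCR against three housekeeping genes after 48 h chemical exposure of differentiated HepaRG cells. Top concentration 100 uM, half-log steps, eight points, 0.5% DMSO vehicle; bidirectional fit relative to DMSO.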

Read-out in assay [13]: growth arrest and DNA damage 45 (GADD45B), GADD45B (gene 4616)
Kind of assay: LTEA_HepaRG_GADD45B: Life Technologies and Expression Analysis (LTEA) Assay for growth arrest and DNA damage 45 (GADD45B) using HepaRG (AID 2283461). The gist of the method: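 HepaRG, ~100,000 cells/well, 48 h plating; serum-free induction medium; cpd 100 uM top, half-log x8, 0.5% DMSO, duplicate, 48 h; lysis in RLT, RNA isolation, qRT-PCR; norm ACTB/GAPDH/POLR2A; bidirectional fit vs DMSO.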

Read-out in assay [14]: ABC Transporter (ABCC3), ABCC3 (gene 8714)
The experiment in a line: LTEA_HepaRG_ABCC3: Life Technologies and Expression Analysis (LTEA) Assay for ABC Transporter (ABCC3) using HepaRG (AID 2283462). The gist of the method: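 Human HepaRG, 48 h dosing, 8-pt half-log series from 100 uM, 0.5% DMSO vehicle, duplicates. ABCC3 mRNA by TaqMan qRT-PCR, housekeeping-normalized; bidirectional curve fit vs DMSO.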

Read-out in assay [15]: ABC Transporter (ABCB11), ABCB11 (gene 8647)
Kind of assay: LTEA_HepaRG_ABCB11: Life Technologies and Expression Analysis (LTEA) Assay for ABC Transporter (ABCB11) using HepaRG (AID 2283463). Summed up:
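ABCB11 transcript levels quantified by TaqMan qRT-PCR against three housekeeping genes after 48 h chemical exposure of HepaRG cultures. Concentrations up to 100 uM in half-log steps, 0.5% DMSO vehicle; both induction and suppression scored.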

Read-out in assay [16]: Broad substrate specificity ATP-binding cassette transporter ABCG2 (Homo sapiens) (UniProt Q9UNQ0)
Kind of assay: LTEA_HepaRG_ABCG2: Life Technologies and Expression Analysis (LTEA) Assay for ABC Transporter (ABCG2) using HepaRG (AID 2283465). The gist of the method: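 ABCG2 transcript was quantified by TaqMan qRT-PCR against three housekeeping genes in HepaRG cells. Cells were treated in duplicate for 48 h across an 8-point half-log series up to 100 uM, with 0.5% DMSO vehicle. Gain or loss versus DMSO was fit.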

Read-out in assay [17]: Cyclin D1 (CCND1), CCND1 (gene 595)
Kind of assay: LTEA_HepaRG_CCND1: Life Technologies and Expression Analysis (LTEA) Assay for Cyclin D1 (CCND1) using HepaRG (AID 2283451). Summed up:
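HepaRG plated 48 h, medium switched to serum-free induction medium, chemicals added in duplicate (top 100 uM, half-log steps, 0.5% DMSO) for 48 h, cells lysed, RNA measured by TaqMan qRT-PCR.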

Read-out in assay [18]: ABC Transporter (ABCC2), ABCC2 (gene 1244)
The experiment in a line: LTEA_HepaRG_ABCC2: Life Technologies and Expression Analysis (LTEA) Assay for ABC Transporter (ABCC2) using HepaRG (AID 2283464). The gist of the method: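 HepaRG, 48 h post-plating; serum-free induction medium; cpd 8-pt, 100 uM top, half-log, 0.5% DMSO, duplicate, 48 h. Readout: ABCC2 mRNA by qRT-PCR, norm. ACTB/GAPDH/POLR2A. Bidirectional fit vs DMSO baseline.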

Molecules are shown by their SMILES. Activity calls are given as the source filed them. Rule for the calls: active = hit-call score of the fitted dose curve at least 0.9, where 1 is the maximum; inactive = score below 0.9.

Broad substrate specificity ATP-binding cassette transporter ABCG2 (Homo sapiens), sequence (Q9UNQ0 whole entry, looked up): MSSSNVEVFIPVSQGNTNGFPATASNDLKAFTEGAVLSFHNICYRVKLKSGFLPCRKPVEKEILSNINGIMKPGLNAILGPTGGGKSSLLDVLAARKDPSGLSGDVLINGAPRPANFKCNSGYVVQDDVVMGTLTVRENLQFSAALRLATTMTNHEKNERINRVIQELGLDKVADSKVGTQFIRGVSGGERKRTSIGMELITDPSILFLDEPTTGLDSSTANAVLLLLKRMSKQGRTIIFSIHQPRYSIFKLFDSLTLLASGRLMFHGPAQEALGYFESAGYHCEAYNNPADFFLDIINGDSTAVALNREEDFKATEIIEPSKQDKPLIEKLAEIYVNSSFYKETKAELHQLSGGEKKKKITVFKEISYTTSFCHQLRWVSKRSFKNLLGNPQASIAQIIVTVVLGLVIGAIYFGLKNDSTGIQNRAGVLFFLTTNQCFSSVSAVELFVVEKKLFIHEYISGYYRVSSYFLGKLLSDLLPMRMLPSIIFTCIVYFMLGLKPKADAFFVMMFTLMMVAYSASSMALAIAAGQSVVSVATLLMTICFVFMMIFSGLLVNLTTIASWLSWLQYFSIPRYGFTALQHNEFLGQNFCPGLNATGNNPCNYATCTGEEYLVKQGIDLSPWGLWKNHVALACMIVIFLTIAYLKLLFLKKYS
Fatty acid synthase (Homo sapiens), sequence (P49327 whole entry, looked up): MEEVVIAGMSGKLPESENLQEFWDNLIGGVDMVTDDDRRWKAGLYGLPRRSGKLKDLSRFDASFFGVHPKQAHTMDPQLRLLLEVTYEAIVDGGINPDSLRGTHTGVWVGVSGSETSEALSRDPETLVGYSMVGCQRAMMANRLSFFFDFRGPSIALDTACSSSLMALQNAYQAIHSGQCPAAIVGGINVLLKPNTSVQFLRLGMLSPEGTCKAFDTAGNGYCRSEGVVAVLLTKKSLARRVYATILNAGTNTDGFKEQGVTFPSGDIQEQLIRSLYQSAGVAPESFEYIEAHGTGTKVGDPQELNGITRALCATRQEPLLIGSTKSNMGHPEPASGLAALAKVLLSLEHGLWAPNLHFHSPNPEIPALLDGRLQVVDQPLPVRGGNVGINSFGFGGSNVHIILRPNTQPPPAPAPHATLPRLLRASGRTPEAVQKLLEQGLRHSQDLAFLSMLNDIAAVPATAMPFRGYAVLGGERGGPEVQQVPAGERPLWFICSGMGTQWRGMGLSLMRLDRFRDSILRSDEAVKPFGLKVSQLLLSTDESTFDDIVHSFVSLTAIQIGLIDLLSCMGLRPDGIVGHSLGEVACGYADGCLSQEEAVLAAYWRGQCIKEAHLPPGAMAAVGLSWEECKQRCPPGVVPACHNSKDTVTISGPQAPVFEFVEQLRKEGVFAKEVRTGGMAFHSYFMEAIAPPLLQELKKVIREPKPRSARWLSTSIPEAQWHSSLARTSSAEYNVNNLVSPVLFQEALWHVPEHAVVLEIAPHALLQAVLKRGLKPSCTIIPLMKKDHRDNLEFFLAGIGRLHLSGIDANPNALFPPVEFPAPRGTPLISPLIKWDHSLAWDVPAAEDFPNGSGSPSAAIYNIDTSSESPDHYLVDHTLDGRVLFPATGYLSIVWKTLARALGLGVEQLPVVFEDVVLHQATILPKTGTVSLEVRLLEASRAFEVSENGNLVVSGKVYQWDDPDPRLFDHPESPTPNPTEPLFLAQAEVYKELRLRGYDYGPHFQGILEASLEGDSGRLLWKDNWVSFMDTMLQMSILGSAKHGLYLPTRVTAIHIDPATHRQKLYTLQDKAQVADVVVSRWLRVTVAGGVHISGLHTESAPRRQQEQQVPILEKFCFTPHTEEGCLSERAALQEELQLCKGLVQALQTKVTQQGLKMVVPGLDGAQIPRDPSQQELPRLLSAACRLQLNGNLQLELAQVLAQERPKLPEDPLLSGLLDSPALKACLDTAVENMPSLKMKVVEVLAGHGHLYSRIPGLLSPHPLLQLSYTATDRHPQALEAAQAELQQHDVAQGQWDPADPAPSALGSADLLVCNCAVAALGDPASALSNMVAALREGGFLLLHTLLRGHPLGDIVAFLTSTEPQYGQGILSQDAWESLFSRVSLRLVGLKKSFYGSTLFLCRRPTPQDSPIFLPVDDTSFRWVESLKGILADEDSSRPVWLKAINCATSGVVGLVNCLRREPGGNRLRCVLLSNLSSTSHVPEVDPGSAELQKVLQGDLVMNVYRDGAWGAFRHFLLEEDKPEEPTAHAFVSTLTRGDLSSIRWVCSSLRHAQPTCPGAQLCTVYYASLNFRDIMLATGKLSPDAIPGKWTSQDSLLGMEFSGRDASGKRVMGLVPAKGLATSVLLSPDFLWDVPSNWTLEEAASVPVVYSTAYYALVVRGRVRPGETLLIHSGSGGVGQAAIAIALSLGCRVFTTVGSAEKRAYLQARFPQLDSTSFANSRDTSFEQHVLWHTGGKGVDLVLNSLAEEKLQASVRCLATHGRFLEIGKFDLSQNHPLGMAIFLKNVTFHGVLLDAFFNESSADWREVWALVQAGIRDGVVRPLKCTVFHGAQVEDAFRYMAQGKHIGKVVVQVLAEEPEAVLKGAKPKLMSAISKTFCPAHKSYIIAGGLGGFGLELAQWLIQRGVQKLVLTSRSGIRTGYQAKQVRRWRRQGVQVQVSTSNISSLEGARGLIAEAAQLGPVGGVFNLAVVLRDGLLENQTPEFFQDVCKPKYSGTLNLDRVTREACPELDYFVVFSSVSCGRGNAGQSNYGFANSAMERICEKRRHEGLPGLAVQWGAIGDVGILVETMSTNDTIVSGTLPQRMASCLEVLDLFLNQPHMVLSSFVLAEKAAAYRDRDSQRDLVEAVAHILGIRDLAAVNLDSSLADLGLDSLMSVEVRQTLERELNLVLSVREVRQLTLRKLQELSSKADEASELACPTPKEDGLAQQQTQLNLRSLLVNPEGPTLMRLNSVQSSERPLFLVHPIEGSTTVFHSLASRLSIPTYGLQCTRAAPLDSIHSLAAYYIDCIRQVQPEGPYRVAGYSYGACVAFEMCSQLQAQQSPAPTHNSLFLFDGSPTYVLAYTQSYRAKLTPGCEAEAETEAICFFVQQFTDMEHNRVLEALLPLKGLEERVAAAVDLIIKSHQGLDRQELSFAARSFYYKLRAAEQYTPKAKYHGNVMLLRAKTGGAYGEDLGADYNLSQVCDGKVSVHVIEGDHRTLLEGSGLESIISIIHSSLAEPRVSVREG

Take `Cc1ccc2ncccc2c1`: the outcome in [1], in [2], in [3], in assay [4], in assay [5] and in assay [6] was inactive. In addition, the call in assay [8], in [9], in assay [10], in assay [11], in assay [12] and in assay [13] was inactive. Further, the result in assay [14], in assay [15] and in assay [16] was inactive. The AC50 (usually the midpoint of the concentration-response curve, whichever way the signal moves) in [7] was 50 µM (active).
As for `OC[C@@H](O)[C@@H](O)[C@H](O)[C@H](O)CO`, the molecule was called inactive in assay [1], in assay [2], in assay [3], in [4], in [17] and in [5]. Further, the call in assay [6], in assay [7], in assay [9], in assay [10], in assay [11] and in assay [12] was inactive. The result in [13], in assay [14], in assay [18] and in assay [16] was inactive.
In the case of `CCCc1cc(=O)[nH]c(=S)[nH]1`, the outcome in assay [1], in assay [2], in [3], in [4], in assay [17] and in assay [5] was inactive. For the same molecule, the outcome in assay [6], in assay [9], in [10], in [11], in assay [12] and in [13] was inactive. Moreover, the result in assay [14], in assay [15], in [18] and in [16] was inactive. Further, the AC50 in assay [7] was 50 µM (active).
For the molecule `CC(=O)OCCOCCOCCOC(C)=O`, the result in assay [1], in assay [2], in assay [3], in [4], in [17] and in [5] was inactive. Also, the molecule was called inactive in assay [6], in assay [7], in [9], in assay [10], in [11] and in assay [12]. For the same molecule, the result in [13], in [14], in assay [18] and in assay [16] was inactive.
For `CCCCCCCCCCCC(=O)OC`, the call in assay [1], in assay [2], in [3], in [4], in assay [17] and in assay [5] was inactive. For the same molecule, the call in [6], in assay [9], in [10], in assay [12], in assay [13] and in assay [14] was inactive. The outcome in assay [18] and in [16] was inactive. The AC50 in [7] is 60.3 µM (active).
As for `Cc1ccc(C)c(O)c1C`, the call in [1], in assay [2], in assay [3], in assay [4], in assay [17] and in [5] was inactive. In addition, the outcome in assay [6], in [9], in [10], in [12], in [13] and in assay [14] was inactive. For the same molecule, the call in [16] was inactive. In addition, in [7], the AC50 was 68 µM (active).
With `NCCO`, the call in [1], in [2], in assay [3], in [4], in assay [5] and in assay [6] was inactive. The molecule was classed as inactive in [8], in [9], in assay [10], in assay [11], in [12] and in assay [13]. In addition, the molecule was classed as inactive in [14], in assay [18] and in assay [16]. The AC50 in assay [7] was 50 µM (active).
Regarding `CCCCCCCCCCCCCO`, the call in assay [1], in assay [2], in [3], in assay [4], in assay [5] and in assay [6] was inactive. For the same molecule, the molecule was called inactive in assay [7], in [8], in assay [9], in assay [10], in [11] and in assay [12]. Further, the molecule was called inactive in assay [13], in assay [14], in [15] and in assay [16].
